Data: the antibiotic and cytotoxicity screens of Wong et al. (2023)
The campaign covered roughly 39,000 compounds. About 3,300 (8.5%) were called active. The full list was thinned out, with actives kept by preference.

test system: HepG2; test: cytotoxicity call (relative viability < 0.9); details: 10 µM

| Compound | cytotoxicity call |
| --- | --- |
| C[C@@H]1CCCCO[C@@H](CN(C)S(=O)(=O)c2cccs2)[C@H](C)CN([C@@H](C)CO)C(=O)c2cc(NC(=O)C3CCCCC3)ccc2O1 | inactive |
| C[C@@H]1CCCCO[C@H](CN(C)C(=O)Nc2cccc3ccccc23)[C@H](C)CN([C@@H](C)CO)C(=O)c2cc(NC(=O)Cc3ccccc3)ccc2O1 | inactive |
| C[C@@H]1CCCCO[C@H](CN(C)S(=O)(=O)c2ccccc2)[C@@H](C)CN([C@H](C)CO)C(=O)c2cc(NC(=O)Nc3ccccc3)ccc2O1 | inactive |
| C[C@@H]1CCCCO[C@@H](CN(C)Cc2ccccc2)[C@@H](C)CN([C@H](C)CO)C(=O)c2cc(NS(=O)(=O)c3ccc(Cl)cc3)ccc2O1 | inactive |
| COc1ccc(CN(C)C[C@@H]2OCCCC[C@@H](C)Oc3ccc(NC(=O)Nc4cccc5ccccc45)cc3C(=O)N([C@@H](C)CO)C[C@H]2C)cc1 | active |
| COc1ccc(CN(C)C[C@H]2Oc3ccc(NC(=O)Nc4ccc(C(F)(F)F)cc4)cc3CC(=O)N([C@@H](C)CO)C[C@@H]2C)cc1 | active |
| COc1ccc(S(=O)(=O)N(C)C[C@@H]2OCCCC[C@@H](C)Oc3ccc(NS(C)(=O)=O)cc3C(=O)N([C@H](C)CO)C[C@H]2C)cc1 | inactive |
| C[C@H](CO)N1C[C@H](C)[C@H](CN(C)Cc2ccc3c(c2)OCO3)Oc2ccc(NC(=O)Nc3ccc(C(F)(F)F)cc3)cc2CC1=O | active |
| C[C@H](CO)N1C[C@H](C)[C@@H](CN(C)Cc2ccc(-c3ccccc3)cc2)Oc2ccc(NC(=O)Nc3ccc(C(F)(F)F)cc3)cc2C1=O | inactive |
| C[C@@H]1CN([C@H](C)CO)C(=O)c2cc(NC(=O)Nc3cccc4ccccc34)ccc2O[C@@H]1CN(C)Cc1ccc(C(F)(F)F)cc1 | inactive |
| O=C1Nc2ccc(I)cc2C1=Cc1cc(Br)c(O)c(Br)c1 | active |
| NCCCN1CCCN(CCCN)CC1 | inactive |
| C[C@@H]1CCCCO[C@@H](CN(C)C(=O)c2ccccc2)[C@@H](C)CN([C@@H](C)CO)C(=O)c2cc(NC(=O)c3ccccc3)ccc2O1 | inactive |
| C[C@@H]1CCCCO[C@@H](CN(C)S(=O)(=O)c2ccc(F)cc2)[C@@H](C)CN([C@@H](C)CO)C(=O)c2cc(NC(=O)Nc3ccc(C(F)(F)F)cc3)ccc2O1 | active |
| COc1nc(N)nc2c1ncn2[C@@H]1O[C@H](CO)[C@@H](O)[C@@H]1O | inactive |
| COc1ccc(NC(=O)Nc2ccc3c(c2)C(=O)N([C@@H](C)CO)C[C@@H](C)[C@@H](CN(C)Cc2ccc(C(F)(F)F)cc2)OCCCC[C@@H](C)O3)cc1 | inactive |
| Cc1ccc(S(=O)(=O)N(C)C[C@@H]2OCCCC[C@H](C)Oc3ccc(NC(=O)Nc4ccc(C(F)(F)F)cc4)cc3C(=O)N([C@H](C)CO)C[C@@H]2C)cc1 | inactive |
| COc1ccc(S(=O)(=O)Nc2ccc3c(c2)C(=O)N([C@H](C)CO)C[C@H](C)[C@H](CN(C)Cc2ccc4c(c2)OCO4)OCCCC[C@H](C)O3)cc1 | active |
| CN(C)CC(=O)N1CC2(C1)[C@@H](c1ccccc1)[C@@H](CO)N2S(C)(=O)=O | inactive |
| CO[C@@H]1CN(C)C(=O)c2ccc(NC(=O)c3ccccc3)cc2OC[C@H](C)N(C(=O)CN(C)C)C[C@@H]1C | inactive |
| C[C@H](CO)N1C[C@H](C)[C@H](CN(C)S(=O)(=O)c2ccc(F)cc2)Oc2ccc(NS(C)(=O)=O)cc2C1=O | inactive |

| Compound | cytotoxicity call |
| --- | --- |
| C[C@@H]1CN([C@@H](C)CO)C(=O)c2cc(NC(=O)Nc3ccc(C(F)(F)F)cc3)ccc2O[C@@H]1CN(C)S(=O)(=O)c1ccc(F)cc1 | active |
| C[C@@H]1CCCCO[C@@H](CN(C)S(=O)(=O)c2ccc(Cl)cc2)[C@@H](C)CN([C@H](C)CO)C(=O)c2cc(NC(=O)CCC(F)(F)F)ccc2O1 | inactive |
| C[C@H](O)C#Cc1cnc2c(c1)C(=O)N([C@@H](C)CO)C[C@H](C)[C@H](CN(C)C(=O)Nc1ccc(C(F)(F)F)cc1)O2 | inactive |
| COc1cc(-c2coc3cc(OC4OC(CO)C(O)C(O)C4O)c(OC)c(O)c3c2=O)cc(O)c1OC (configuration not stated) | active |
| CC(C)(C)OC(=O)CC[C@]12N=C(c3ccc(OCCCO)cc3)O[C@H]1c1ccccc1CN(Cc1ccccc1)C2=O | inactive |
| COc1ccccc1CNC(=O)C[C@@H]1C[C@H]2c3cc(NC(=O)c4ccc5c(c4)OCO5)ccc3O[C@H]2[C@H](CO)O1 | inactive |
| COc1ccc(NC(=O)Nc2ccc3c(c2)CC(=O)N([C@H](C)CO)C[C@@H](C)[C@@H](CN(C)Cc2ccc(-c4ccccc4)cc2)O3)cc1 | active |
| COc1ccc(S(=O)(=O)Nc2ccc3c(c2)C(=O)N([C@@H](C)CO)C[C@@H](C)[C@H](CN(C)C(=O)Nc2c(C)noc2C)OCCCC[C@@H](C)O3)cc1 | inactive |
| C[C@H](N)CCC(=O)NCS(=O)(=O)O | inactive |
| COCC#Cc1ccc2c(c1)O[C@H](CN(C)C(=O)Nc1ccc(OC)cc1)[C@H](C)CN([C@H](C)CO)S2(=O)=O | inactive |
| NC[C@H](c1ccco1)N1CCc2ccccc2C1 | inactive |
| C[C@@H]1CN([C@H](C)CO)C(=O)c2cc(NC(=O)Nc3ccc(C(F)(F)F)cc3)ccc2O[C@@H](C)CCCCO[C@H]1CN(C)C(=O)Nc1ccc(F)cc1 | active |
| O=[N+]([O-])c1cncn1CCN1CCOCC1 | inactive |
| O=C(N[C@H](c1ccc(F)cc1)c1ccc2ccccc2n1)C1CCN(CCOc2ccc(Cl)cc2Cl)CC1 | inactive |
| C[C@@H]1CCCCO[C@@H](CN(C)C(=O)C2CCCCC2)[C@H](C)CN([C@@H](C)CO)C(=O)c2cc(NS(=O)(=O)c3ccc(Cl)cc3)ccc2O1 | inactive |
| CNCc1cc(C)nn1C | inactive |
| CCCNC(=O)Nc1ccc2c(c1)C(=O)N(C)C[C@@H](OC)[C@@H](C)CN(Cc1ccc(-c3ccccn3)cc1)[C@@H](C)CO2 | inactive |
| C[C@@H]1CN([C@@H](C)CO)S(=O)(=O)c2ccc(C#Cc3ccccc3)cc2O[C@@H]1CN(C)S(=O)(=O)c1ccccc1F | inactive |
| C[C@@H]1CCCCO[C@H](CN(C)Cc2ccc3c(c2)OCO3)[C@@H](C)CN([C@@H](C)CO)C(=O)c2cc(NS(=O)(=O)c3ccccc3)ccc2O1 | inactive |
| C[C@@H]1CN([C@H](C)CO)C(=O)Cc2cc(NC(=O)NC3CCCCC3)ccc2O[C@H]1CN(C)Cc1ccc(-c2ccccc2)cc1 | active |
| CCCCC(=O)C1CCCC=C1C(=O)O (configuration not stated) | inactive |

| Compound | cytotoxicity call |
| --- | --- |
| COc1ccc(S(=O)(=O)Nc2ccc3c(c2)CC(=O)N([C@H](C)CO)C[C@H](C)[C@H](CN(C)C)O3)cc1 | inactive |
| COc1ccc(NC(=O)Nc2ccc3c(c2)C(=O)N([C@H](C)CO)C[C@H](C)[C@H](CN(C)S(=O)(=O)c2c(C)noc2C)OCCCC[C@H](C)O3)cc1 | inactive |
| COc1ccc(S(=O)(=O)Nc2cccc3c2O[C@H](CN(C)S(=O)(=O)c2c(C)noc2C)[C@@H](C)CN([C@H](C)CO)C3=O)cc1 | inactive |
| COc1ccc(NC(=O)Nc2cccc3c2O[C@H](CN(C)C(=O)Nc2ccc(C(F)(F)F)cc2)[C@H](C)CN([C@H](C)CO)C3=O)cc1 | inactive |
| C[C@@H]1CCCCO[C@H](CN(C)Cc2ccc3c(c2)OCO3)[C@H](C)CN([C@@H](C)CO)C(=O)c2cc(NC(=O)Cc3ccccc3)ccc2O1 | inactive |
| COc1ccc([C@@H]([C@H](Cc2ccccc2)OC(C)=O)N2C[C@@H](OC(C)=O)[C@@H]3[C@H]([C@@H]2Cc2ccccc2)N(C)O[C@H]3c2ccccc2)cc1 | inactive |
| C[C@@H]1CCCCO[C@H](CN(C)CC2CCCCC2)[C@@H](C)CN([C@H](C)CO)C(=O)c2cc(NS(=O)(=O)c3cccs3)ccc2O1 | inactive |
| C[C@H](CO)N1C[C@H](C)[C@H](CN(C)Cc2ccccc2)OCCCC[C@H](C)Oc2ccc(NC(=O)Nc3ccc(C(F)(F)F)cc3)cc2C1=O | active |
| COc1ccc(NC(=O)Nc2ccc3c(c2)C(=O)N([C@H](C)CO)C[C@H](C)[C@@H](CN(C)S(=O)(=O)c2ccc(OC)cc2)OCCCC[C@@H](C)O3)cc1 | inactive |
| Cn1nc(-c2ccccn2)nc2c(=O)n(C)c(=O)nc1-2 | active |
| C[C@@H]1CN([C@H](C)CO)C(=O)c2c(c3ccccc3n2C)-c2ccccc2CO[C@@H]1CN(C)S(=O)(=O)c1cn(C)cn1 | inactive |
| C[C@H](CO)N1C[C@H](C)[C@@H](CN(C)C(=O)Nc2cccc3ccccc23)OCCCC[C@H](C)Oc2ccc(NS(=O)(=O)c3ccc(F)cc3)cc2C1=O | inactive |
| C=CC1=C(C(=O)O)N2C(=O)C(NC(=O)C(=NO)c3csc(N)n3)C2SC1 (configuration not stated) | inactive |
| C[C@@H]1CCCCO[C@H](CN(C)C(=O)NC2CCCCC2)[C@@H](C)CN([C@@H](C)CO)C(=O)c2cc(NC(=O)NC3CCCCC3)ccc2O1 | inactive |
| COC[C@@H]1c2nnn(C)c2CCN1S(=O)(=O)c1cn(C)cn1 | inactive |
| CNCCC(Oc1ccc(C(F)(F)F)cc1)c1ccccc1.Cl (configuration not stated) | active |
| O=C(O)[C@H]1NC(=O)[C@@H]1Cc1ccccc1 | inactive |
| COc1c(-c2ccccc2)oc2c(ccc3ccoc32)c1=O | inactive |
| Cc1noc(C)c1S(=O)(=O)Nc1ccc2c(c1)C(=O)N([C@H](C)CO)C[C@@H](C)[C@@H](CN(C)Cc1ccc(C(=O)O)cc1)O2 | inactive |
| C[C@H](CO)N1C[C@H](C)[C@H](CN(C)S(=O)(=O)c2ccc(F)cc2)OCCCC[C@H](C)Oc2ccc(NC(=O)Cc3ccccc3)cc2C1=O | inactive |
